Screens as filed in PubChem BioAssay.
CYP2C9 activ = CYP2C9 (human) activation. activation factor at 5 µM. 96,000 compounds, 1.4% hits. recombinant CYP2C9, luciferin-H conversion, luminescence; active compounds read high; factor 1 = untreated enzyme, 0 = blocked. P11712;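 active = activation factor of 2 or more for CYP2C9 at a 5 µM dose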;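 note: 0 = sulfaphenazole-blocked wells and 1 = vehicle-only wells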
CYP2C19 activ = activators of human cytochrome P450 2C19. recombinant CYP2C19, luciferin-H EGE luminescence; active compounds read high; 0 = fully inhibited enzyme, 1 = untreated enzyme. AID 1025. activation factor at 5 µM. 96,000 tested, under 10 active. P33261;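 active = activation factor of at least 2 at 5 µM in the primary screen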;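 note: 0 = wells with 2.5 mM tranylcypromine and 1 = vehicle-only wells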
Target sequence (P33261 whole entry, looked up): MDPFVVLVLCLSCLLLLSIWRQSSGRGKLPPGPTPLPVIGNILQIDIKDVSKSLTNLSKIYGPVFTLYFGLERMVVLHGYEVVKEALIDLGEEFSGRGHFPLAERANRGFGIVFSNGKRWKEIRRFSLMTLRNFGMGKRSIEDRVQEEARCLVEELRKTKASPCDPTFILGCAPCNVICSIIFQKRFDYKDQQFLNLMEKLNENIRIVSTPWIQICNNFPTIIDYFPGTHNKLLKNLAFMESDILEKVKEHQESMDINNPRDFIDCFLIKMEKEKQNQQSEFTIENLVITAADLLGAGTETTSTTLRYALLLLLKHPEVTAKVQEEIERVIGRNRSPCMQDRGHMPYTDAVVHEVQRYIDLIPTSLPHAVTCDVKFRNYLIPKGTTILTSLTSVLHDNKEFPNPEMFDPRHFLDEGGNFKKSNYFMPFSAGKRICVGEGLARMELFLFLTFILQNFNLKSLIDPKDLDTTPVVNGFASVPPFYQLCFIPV
CYP2C19 inh = human CYP2C19 inhibition. P33261. CYP2C19 Supersomes, luciferin-H EGE luminescence, 30 min. inhibition, % at 5 µM. 96,000 compounds, 21% hits. AID 778;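 active = CYP2C19 inhibition above a set limit at 5 µM in the primary screen, cut at about 50% in these data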;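 note: plate controls were negative control wells for no effect and 2.5 mM tranylcypromine positive control for full effect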
CYP2C9 inhib = human CYP2C9 inhibition | AID 777 | inhibition, % at 5 µM | CYP2C9 Supersomes, luciferin-H conversion, luminescence | P11712 | 96,000 compounds, 20% hits;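 active = blocking of liver enzyme CYP2C9 beyond about 50% at 5 µM, limit read from the data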
hDAT+cocaine = changed human dopamine transporter uptake under cocaine IC80. B-score at 10 µM. LLC-PK1 hDAT cells, [14C]-dopamine uptake with cocaine IC80; actives deviate in either direction. 110,000 compounds, 1.3% hits. Q01959;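 active = Z score or B-score, a plate-position-corrected score, falls beyond the plate's 99.7% confidence bounds, in either direction; inactive = both scores lie inside the 99.7% bounds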;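 note: scored against the spread of the other compound wells on the same plate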
D1 mod = allosterically modulates the human D1 dopamine receptor; P21728; 58,000 compounds, 5.9% hits; HEK293 D1, CRE-luciferase, dopamine EC30 potentiation; actives deviate in either direction; B-score at 10 µM; AID 641;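 active = luminescence count or its row- and column-corrected plate score outside the 99.7% band of the plate's sample wells, on either side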
* marks the source's active call; other numbers are inactive results; x = no result shown. This is a sample that favours compounds with a hit; in the whole collection about 28% have one here.

SMILES	CYP2C9 activ	CYP2C19 activ	CYP2C19 inh	CYP2C9 inhib	hDAT+cocaine	D1 mod
O=C(CSc1nc2ccccc2c(=O)[nH]1)c1cccs1	0.3	0.6	39	66*	0.68	0.58
Cc1cc(C)nc(N2CCCC(C(=O)NCc3cccc(C(F)(F)F)c3)C2)n1 (stereo not drawn)	2.1*	0.8	22	-108	-1.5	-0.062
CO/N=C(/CS(=O)(=O)c1ccc(C)cc1)c1ccc(OC)cc1	0.8	0	99*	17	-0.73	x
COC(=O)C1=C(N)Oc2cc(C)n(CC3CCCO3)c(=O)c2C1c1ccccc1 (stereo not drawn)	0.8	0.9	10	22	0.035	-0.36
COc1ccc(-c2noc(CCCC(=O)NCc3ccco3)n2)cc1OC	0.9	0.9	13	13	0.22	1.6
Cc1cc(C)nc(SCC(=O)c2ccc([N+](=O)[O-])cc2)n1	0.8	0.1	92*	20	-0.67	x
Cn1c(=O)cc(OCC(=O)Nc2ccccn2)c2ccccc21	0.7	0.5	53*	35	0.31	-0.096
Clc1ccccc1OCCN1CCCCC1	1	0.6	44	3	-0.54	-1.6
COC(=O)C(Cc1cnc[nH]1)NC(=O)C1CCC(=O)N1 (stereo not drawn)	0.9	1	-1	14	0.061	-0.16
CN1CCN(S(=O)(=O)c2ccc(NC(=O)Nc3cccc(Cl)c3)cc2)CC1	0.7	1	4	32	0.005	-2.9
C=CCNc1nc(-c2ccccc2)c(C(=O)OCC)cc1C#N	0.8	0.7	26	25	-0.04	x
Cc1ccc(S(=O)(=O)NNC(=O)C2Cc3c(ccc4ccccc34)O2)cc1 (stereo not drawn)	0.4	0.8	20	56*	-8.5*	x
C=CCC(C=C)S(=O)(=O)c1ccc(C)cc1 (stereo not drawn)	0.9	0.1	87*	14	0.003	x
CCOc1ccccc1N(CC(=O)Nc1cc(OC)ccc1OC)S(C)(=O)=O	0.2	0	96*	84*	-9.1*	x
Cn1cccc1C(=O)NC(=O)COC(=O)c1ccc(O)cc1	4.1*	1	4	-313	0.085	x
Cc1ccc(C(=O)C2=C(O)C(=O)N(CCCn3ccnc3)C2c2ccc(OC(C)C)cc2)o1 (stereo not drawn)	0.4	0.8	20	57*	-0.36	-0.53
COCc1c(C(=O)OCC(=O)N2c3ccccc3NC(=O)C2(C)C)oc2ccccc12	0.7	0.9	12	31	0.25	0.6
CN(CC(=O)O/N=C(\N)c1ccc([N+](=O)[O-])cc1)S(=O)(=O)c1ccc2ccccc2c1	2.3*	0.9	10	-133	x	x
COc1ccc(N2CCN(C(=O)CCn3nnc4ccccc43)CC2)cc1	1	0.8	21	4	-0.79	0.25
Cc1sc2nc(SCC(=O)NCc3ccco3)n(CCc3ccccc3)c(=O)c2c1C	0.3	0.6	40	65*	1.2	0.27
CCc1ccc(C2C(C#N)=C(N)SC(N)=C2C#N)cc1	0.6	0.7	31	44	-0.45	1.9
COc1ccc(NC(=O)c2c(-c3ccccc3Cl)noc2C)c(OC)c1	0.5	0.4	59*	49	0.41	0.0021
CCN(CC)c1ccc(C(=O)n2cnc3ccccc32)cc1	0.3	0.2	85*	75*	0.85	0.41
OCc1nc2ccccc2n1C/C=C/c1ccccc1	0.4	0.1	92*	60*	0.63	-0.78
Cc1cc(C)nc(/N=C/c2c(O)n(C)c(=O)n(C)c2=O)n1	1.1	1	-4	-5	x	-0.29
SMILES	CYP2C9 activ	CYP2C19 activ	CYP2C19 inh	CYP2C9 inhib	hDAT+cocaine	D1 mod
O=C(O)CCc1cc(I)c(Oc2ccc(O)c(I)c2)c(I)c1	x	x	x	x	x	0.27
CN1CC(=O)N(CC(=O)Nc2ccc(F)cc2)c2ccccc2C1=O	1	1	4	4	-0.43	-0.21
CCOC(=O)CCNC(=O)Nc1ccc2nc(C)n(Cc3cccc(Cl)c3)c(=O)c2c1	0.2	0.4	62*	81*	0.36	2
CC1CCN(c2nc3ccc(C(=O)N4CCN(Cc5ccc6c(c5)OCO6)CC4)cc3s2)CC1	0.1	0.1	94*	90*	x	x
CC1=NN(C(=O)c2cccc(Cn3nc(C)c([N+](=O)[O-])c3C)c2)C(O)(C(F)(F)F)C1 (stereo not drawn)	0.3	0.5	47	70*	0.081	x
Cc1ccc(CN(Cc2cc3cccc(C)c3[nH]c2=O)C(=O)N(C)C)cc1	0.9	0.5	52*	14	0.0081	-0.35
COc1cc(OC)c(NC(=O)c2c(-c3ccccc3)noc2C)cc1Cl	0.7	1	0	26	-2.2	-0.2
Cc1ccccc1N(CC(=O)N/N=C/c1ccccc1Cl)C(=O)c1ccccc1	1.1	1.1	-12	-10	0.088	x
COc1ccc(-c2ccnc3nc(Sc4ncc(C(F)(F)F)cc4Cl)nn23)cc1	0.5	0.7	30	52*	0.036	x
O=C(CN(C(=O)CNC(=O)c1cccs1)c1ccc2c(c1)OCCO2)NC1CCCC1	0.1	0.8	25	91*	0.13	x
Cc1cccc(N=C2Sc3nc4c(C)c(C)ccc4cc3CN2CCN2CCOCC2)c1	0.5	0.8	16	47	0.37	x
CCn1c(SCc2cccc(C(=O)O)c2)nnc1-c1ccccc1	0.9	1	-1	6	0.85	0.023
CCC(=O)Nc1ccc(C(=O)OCC(=O)c2ccc(C)c([N+](=O)[O-])c2)cc1	1.2	1.1	-7	-20	0.47	x
Cc1cc(N)n2ncc(-c3ccccc3)c2n1	0.7	0.6	38	35	0.52	1.5
CCCCCC(=O)Nc1cccc(C2=NOC3(C2)C[C@@H](C(N)=O)N(C(=O)C2(C)CC2)C3)c1 (stereo partly drawn)	x	x	x	x	-0.4	x
O=C(NCC1(c2ccccc2)CCOCC1)c1ccc(Br)o1	0.6	0.3	72*	38	1.3	0.34
CCC(C)NC(=O)CCNS(=O)(=O)c1ccc(Br)cc1 (stereo not drawn)	2.2*	0.5	49	-116	0.23	-0.72
COCCN1C(=O)c2ccccc2C(C(=O)Nc2ccc3c(c2)OCCO3)C1c1ccc(F)cc1 (stereo not drawn)	1	1	-3	2	0.56	x
O=[N+]([O-])c1cccc(S(=O)(=O)N2CCC(c3nc(-c4ccncc4)no3)CC2)c1	0.4	0.6	38	60*	0.064	x
Cc1ccc(SCC(=O)NC(=O)NCc2ccco2)cc1C	0.5	0.7	28	46	-0.93	x
COC(=O)c1ccc(Oc2nc(C(N)=O)cc(-c3ccccc3)n2)cc1	0.9	1	5	12	-1.4	x
